biological target: CYLC1; assay: pooled miR-30 sensor sort-seq; sequence = guide strand; conditions: shRNA
Also: reference of the scale not given here.

Row | Sequence | sensor-assay potency score (higher = more potent)
1 | TTGGATGACATTCTGAATCCTC | 0.399
2 | TAATTTTTTCTTATCCTTCTTT | 0.0107
3 | TATGGGATCATTACTAGTCTTT | -0.233
4 | TATTATCTGTCTTTGAATCTTT | 0.0737
5 | TTTTTCTTAACTTTCTTTGAAT | -0.75
6 | TTTCTTGGAATCTTTCTTCAAA | -0.0994
7 | TTGAATTTGCAGATGTGCCATC | -0.566
8 | TTCAGTATCTGAACCTTTGATT | -0.393
9 | TTCTCTTCTACTATTTGCTTGG | -0.0318
10 | TTGACTTCTTGGATTGTTCATT | -0.552
11 | TTTAGTTTTCTCTTCTACTATT | -1.07
12 | TTGTTGCATATGAACCTCCTTT | -0.831
13 | TTGATTTATCATTTGTACCTCT | 0.236
14 | TTGATGGAGGAACTCTACCTGT | -0.867
15 | TTGTCATGTCTAGTAACTGTTA | -0.717
16 | TTTCTTGTCATCTTTCTTGACA | -0.649
17 | TTATTCTGTGAGTAATTCCTTA | -0.37
18 | TTCATCTTTCTGACTCTCCTTT | 0.625
19 | TTTATCATTTGTACCTCTCTGG | 0.594
20 | TATCTTTTTGTGAACAATTTTT | -1.47
21 | TTGCATCCTTTGCATCTCCTGA | -0.744
22 | TGAATCTTTCTTAGCATCCTTT | -0.674

From the OligoGym collection
